Source: the supplement of paper PMC11732987, “Enantioselective OTUD7B fragment discovery through chemoproteomics screening and high-throughput optimisation” (Communications Chemistry, 2025)

Columns and labels:
Test in all cases: log2 ratio of Biotin-Ahx-Ub-VS probe labelling (fragment/DMSO); higher = less target engagement (more negative = stronger competition), active = hit call of the paper (q ≤ 0.05, log2 ratio ≤ -1)
Conditions in all cases: compound concentration: 200 uM; treatment time: 3 h
USP34 = USP34 (UniProt Q70CQ2)
USP34, sequence (Q70CQ2 whole entry, the tested form may be a part): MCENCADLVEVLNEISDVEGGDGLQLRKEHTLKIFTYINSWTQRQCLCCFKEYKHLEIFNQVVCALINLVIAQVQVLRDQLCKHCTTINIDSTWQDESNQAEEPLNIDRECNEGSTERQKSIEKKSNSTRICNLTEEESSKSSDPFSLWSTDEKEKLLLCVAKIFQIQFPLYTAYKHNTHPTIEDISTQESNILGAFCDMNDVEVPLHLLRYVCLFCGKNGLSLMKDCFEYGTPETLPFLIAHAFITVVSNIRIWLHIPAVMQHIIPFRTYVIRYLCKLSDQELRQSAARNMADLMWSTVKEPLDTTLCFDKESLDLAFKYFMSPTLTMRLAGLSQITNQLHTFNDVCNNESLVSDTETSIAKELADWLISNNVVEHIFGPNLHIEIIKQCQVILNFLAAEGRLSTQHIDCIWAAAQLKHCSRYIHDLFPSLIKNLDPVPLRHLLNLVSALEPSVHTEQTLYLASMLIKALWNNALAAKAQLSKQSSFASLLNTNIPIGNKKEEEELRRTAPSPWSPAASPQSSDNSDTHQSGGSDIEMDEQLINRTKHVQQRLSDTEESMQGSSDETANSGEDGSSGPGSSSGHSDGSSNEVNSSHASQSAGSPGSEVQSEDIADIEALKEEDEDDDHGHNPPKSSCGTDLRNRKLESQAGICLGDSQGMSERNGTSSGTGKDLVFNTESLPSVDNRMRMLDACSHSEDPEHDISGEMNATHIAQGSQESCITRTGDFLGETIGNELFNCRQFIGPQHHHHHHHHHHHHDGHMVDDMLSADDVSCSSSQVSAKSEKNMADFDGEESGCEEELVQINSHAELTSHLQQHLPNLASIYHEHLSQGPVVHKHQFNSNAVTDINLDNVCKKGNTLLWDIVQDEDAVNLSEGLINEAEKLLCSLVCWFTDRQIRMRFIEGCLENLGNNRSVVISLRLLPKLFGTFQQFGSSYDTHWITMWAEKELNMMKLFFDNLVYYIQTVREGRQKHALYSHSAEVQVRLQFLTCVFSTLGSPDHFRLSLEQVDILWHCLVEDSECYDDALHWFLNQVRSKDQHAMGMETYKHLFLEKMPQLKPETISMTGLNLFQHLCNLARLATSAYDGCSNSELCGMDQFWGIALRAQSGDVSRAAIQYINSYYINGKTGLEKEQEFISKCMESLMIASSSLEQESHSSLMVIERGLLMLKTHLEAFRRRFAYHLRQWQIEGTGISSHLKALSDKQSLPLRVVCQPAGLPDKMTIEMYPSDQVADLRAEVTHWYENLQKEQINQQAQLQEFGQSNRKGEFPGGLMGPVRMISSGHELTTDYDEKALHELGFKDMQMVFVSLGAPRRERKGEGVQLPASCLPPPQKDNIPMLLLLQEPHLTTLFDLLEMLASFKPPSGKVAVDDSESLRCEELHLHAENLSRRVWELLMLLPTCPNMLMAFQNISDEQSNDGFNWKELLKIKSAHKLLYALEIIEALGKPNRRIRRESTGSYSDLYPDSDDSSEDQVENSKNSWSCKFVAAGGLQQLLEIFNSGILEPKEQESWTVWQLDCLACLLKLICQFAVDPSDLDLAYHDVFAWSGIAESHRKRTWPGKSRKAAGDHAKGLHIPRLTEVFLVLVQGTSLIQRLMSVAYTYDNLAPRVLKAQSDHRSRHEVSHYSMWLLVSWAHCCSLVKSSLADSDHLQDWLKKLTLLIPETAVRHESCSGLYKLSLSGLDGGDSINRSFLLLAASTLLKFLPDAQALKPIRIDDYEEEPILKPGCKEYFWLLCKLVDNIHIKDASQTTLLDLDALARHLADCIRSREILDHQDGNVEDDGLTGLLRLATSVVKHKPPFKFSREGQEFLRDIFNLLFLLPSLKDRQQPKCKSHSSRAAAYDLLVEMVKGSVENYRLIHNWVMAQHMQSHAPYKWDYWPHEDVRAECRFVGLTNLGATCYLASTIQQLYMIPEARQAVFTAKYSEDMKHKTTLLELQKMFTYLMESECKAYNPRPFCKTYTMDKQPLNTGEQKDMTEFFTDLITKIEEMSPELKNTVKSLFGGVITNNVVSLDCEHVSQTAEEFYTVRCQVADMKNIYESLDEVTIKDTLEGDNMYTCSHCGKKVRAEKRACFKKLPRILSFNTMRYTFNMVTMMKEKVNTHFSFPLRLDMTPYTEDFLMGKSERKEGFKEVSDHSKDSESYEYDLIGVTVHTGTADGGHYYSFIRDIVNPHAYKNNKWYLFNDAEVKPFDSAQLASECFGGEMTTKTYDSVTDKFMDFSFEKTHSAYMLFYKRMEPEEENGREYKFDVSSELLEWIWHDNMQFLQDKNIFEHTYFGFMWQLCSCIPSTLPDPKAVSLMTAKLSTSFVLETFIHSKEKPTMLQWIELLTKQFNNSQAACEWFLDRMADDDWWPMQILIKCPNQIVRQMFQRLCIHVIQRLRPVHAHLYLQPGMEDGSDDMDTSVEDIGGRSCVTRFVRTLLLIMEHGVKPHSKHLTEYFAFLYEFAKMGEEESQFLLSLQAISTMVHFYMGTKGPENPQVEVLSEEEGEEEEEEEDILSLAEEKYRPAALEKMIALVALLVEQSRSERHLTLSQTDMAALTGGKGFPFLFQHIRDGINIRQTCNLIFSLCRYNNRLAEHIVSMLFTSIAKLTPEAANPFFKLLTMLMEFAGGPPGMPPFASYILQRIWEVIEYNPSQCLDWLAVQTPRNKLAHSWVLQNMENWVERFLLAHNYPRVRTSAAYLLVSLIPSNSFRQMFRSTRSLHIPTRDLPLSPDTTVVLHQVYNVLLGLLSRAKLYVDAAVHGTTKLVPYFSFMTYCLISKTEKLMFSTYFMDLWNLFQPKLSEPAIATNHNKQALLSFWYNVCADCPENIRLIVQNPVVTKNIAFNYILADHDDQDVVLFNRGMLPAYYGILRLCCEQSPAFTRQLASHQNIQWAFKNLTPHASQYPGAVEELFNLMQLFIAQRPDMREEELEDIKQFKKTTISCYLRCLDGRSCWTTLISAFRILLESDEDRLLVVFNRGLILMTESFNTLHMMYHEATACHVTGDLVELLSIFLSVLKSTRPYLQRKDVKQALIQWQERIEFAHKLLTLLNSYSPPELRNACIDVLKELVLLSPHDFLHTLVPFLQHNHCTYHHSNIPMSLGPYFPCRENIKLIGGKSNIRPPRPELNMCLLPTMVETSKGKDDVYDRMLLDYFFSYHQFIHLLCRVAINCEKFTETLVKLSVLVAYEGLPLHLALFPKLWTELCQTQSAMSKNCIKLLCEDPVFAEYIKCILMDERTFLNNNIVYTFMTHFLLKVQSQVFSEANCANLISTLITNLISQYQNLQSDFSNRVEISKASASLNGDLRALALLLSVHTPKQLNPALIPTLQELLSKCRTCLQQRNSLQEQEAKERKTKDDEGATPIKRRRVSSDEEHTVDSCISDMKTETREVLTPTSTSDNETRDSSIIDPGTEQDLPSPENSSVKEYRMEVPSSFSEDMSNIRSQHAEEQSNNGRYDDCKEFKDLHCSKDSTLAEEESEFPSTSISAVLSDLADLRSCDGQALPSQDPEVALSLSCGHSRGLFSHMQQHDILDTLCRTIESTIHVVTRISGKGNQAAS
Summary of the method: (§1)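 The table lists average log2 ratios of fragment over vehicle, from an unpaired t-test on global-median-normalised Spectronaut label-free quantities. Proteins with ≥2 unique peptides were used. Samples were HEK293T lysate (495 µg) treated in triplicate with fragment at 200 µM or vehicle for 3 h, then with Biotin-Ahx-Ub-VS (0.5 µM final) for 1 h, with labelled DUBs NeutrAvidin-enriched and run by diaPASEF LC-MS/MS.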

USP36 = target: T1, USP36 (UniProt Q9P275)
T1 sequence (whole entry): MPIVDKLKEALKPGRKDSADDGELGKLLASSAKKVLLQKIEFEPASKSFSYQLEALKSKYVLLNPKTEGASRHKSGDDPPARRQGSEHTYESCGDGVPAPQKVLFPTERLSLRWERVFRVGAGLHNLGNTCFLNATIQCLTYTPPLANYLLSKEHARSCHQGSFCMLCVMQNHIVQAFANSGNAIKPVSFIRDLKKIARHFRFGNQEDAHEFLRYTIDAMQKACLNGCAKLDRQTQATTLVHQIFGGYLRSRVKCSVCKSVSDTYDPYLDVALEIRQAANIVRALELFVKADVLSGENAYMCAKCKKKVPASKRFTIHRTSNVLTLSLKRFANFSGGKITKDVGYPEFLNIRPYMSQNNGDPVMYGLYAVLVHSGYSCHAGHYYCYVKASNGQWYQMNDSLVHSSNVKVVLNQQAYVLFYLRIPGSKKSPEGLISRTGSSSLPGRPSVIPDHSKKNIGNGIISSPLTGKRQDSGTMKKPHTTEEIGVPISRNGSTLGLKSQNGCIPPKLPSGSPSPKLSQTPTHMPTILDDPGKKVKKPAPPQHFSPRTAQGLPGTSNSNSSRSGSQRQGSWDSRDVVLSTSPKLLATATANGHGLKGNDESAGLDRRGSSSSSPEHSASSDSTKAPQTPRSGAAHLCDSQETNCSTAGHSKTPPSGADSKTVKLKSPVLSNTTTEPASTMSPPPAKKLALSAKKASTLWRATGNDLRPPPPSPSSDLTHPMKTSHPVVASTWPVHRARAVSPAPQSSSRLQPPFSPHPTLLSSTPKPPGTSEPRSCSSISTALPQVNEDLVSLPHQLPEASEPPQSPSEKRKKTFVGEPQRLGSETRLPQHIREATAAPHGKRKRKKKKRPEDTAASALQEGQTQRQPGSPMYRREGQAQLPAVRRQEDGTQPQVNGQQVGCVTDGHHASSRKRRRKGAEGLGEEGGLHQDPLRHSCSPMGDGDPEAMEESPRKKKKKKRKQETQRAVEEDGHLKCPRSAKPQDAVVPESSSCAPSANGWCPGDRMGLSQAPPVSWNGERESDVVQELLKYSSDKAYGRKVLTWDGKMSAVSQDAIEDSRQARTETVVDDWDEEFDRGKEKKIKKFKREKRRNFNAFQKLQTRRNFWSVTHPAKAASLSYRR
Summary of the method: as §1

USP38 = target: T2, USP38 (UniProt Q8NB14)
T2 sequence (whole entry): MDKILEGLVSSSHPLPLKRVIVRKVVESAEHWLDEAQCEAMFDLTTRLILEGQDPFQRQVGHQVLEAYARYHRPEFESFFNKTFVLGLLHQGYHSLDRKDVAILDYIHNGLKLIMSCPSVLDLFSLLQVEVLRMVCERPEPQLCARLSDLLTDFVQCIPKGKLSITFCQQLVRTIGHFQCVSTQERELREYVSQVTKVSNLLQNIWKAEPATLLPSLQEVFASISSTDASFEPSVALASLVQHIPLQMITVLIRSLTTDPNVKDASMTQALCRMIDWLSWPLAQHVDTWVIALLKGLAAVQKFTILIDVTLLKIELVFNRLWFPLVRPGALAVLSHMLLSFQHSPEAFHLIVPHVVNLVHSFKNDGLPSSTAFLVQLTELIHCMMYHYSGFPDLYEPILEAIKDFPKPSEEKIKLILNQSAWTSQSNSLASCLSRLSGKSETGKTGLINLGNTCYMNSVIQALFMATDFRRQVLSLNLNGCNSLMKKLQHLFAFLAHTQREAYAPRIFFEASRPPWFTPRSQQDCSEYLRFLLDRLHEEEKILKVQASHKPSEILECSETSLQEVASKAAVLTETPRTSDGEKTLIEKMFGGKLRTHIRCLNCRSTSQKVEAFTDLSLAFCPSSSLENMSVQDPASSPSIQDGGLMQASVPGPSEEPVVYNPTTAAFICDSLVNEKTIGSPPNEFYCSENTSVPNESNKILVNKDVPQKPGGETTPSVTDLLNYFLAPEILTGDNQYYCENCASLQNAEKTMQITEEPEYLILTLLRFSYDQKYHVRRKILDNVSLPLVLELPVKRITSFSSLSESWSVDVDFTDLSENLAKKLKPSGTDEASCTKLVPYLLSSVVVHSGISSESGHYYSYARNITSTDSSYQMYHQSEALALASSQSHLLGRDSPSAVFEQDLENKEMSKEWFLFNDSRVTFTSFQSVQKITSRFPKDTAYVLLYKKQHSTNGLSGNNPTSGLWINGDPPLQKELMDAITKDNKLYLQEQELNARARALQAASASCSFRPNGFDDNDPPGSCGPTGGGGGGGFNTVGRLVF
Summary of the method: as §1

USP39 = target: T3, USP39 (UniProt Q53GS9)
T3 sequence (whole entry): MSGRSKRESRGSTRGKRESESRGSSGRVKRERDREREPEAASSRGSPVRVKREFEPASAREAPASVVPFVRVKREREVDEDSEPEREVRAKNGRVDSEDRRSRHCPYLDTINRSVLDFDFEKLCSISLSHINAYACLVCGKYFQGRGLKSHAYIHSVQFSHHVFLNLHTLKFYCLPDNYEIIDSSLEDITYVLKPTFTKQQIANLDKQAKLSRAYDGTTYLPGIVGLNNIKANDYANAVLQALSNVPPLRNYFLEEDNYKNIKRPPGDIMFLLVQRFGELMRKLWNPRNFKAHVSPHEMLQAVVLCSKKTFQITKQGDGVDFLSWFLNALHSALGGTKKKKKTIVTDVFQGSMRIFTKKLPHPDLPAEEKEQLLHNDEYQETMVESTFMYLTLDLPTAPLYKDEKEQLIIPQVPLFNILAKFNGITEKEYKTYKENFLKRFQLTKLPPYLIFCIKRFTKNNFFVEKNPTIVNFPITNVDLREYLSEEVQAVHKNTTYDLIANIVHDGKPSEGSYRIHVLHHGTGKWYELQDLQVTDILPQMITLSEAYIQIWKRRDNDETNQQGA
Summary of the method: as §1

USP4 = target: T4, USP4 (UniProt Q13107)
T4 sequence (whole entry): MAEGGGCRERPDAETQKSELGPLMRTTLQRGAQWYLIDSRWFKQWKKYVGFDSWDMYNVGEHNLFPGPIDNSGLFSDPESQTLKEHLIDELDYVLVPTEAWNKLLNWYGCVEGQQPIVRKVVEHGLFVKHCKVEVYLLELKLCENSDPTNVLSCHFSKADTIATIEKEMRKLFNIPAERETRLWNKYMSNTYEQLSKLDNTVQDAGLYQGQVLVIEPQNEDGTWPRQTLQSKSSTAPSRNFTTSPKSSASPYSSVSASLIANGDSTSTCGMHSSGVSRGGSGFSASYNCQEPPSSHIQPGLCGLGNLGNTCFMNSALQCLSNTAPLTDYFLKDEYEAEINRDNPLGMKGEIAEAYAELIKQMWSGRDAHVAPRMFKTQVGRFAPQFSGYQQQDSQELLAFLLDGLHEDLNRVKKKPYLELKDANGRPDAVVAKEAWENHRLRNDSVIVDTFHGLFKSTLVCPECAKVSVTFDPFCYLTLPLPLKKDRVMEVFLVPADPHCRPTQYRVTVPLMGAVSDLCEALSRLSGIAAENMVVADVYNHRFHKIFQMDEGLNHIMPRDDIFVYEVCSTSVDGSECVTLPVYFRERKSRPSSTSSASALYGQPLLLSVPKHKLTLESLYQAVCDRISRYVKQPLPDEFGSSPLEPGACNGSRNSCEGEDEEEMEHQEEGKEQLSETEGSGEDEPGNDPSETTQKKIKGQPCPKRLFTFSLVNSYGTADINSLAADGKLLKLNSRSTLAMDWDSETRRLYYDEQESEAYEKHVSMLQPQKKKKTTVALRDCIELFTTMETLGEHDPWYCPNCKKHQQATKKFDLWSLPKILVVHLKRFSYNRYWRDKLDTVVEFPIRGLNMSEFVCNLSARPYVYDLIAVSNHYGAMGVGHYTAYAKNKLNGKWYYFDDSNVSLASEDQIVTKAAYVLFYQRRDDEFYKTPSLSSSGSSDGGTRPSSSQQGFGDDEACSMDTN
Summary of the method: as §1

Measured: log2 ratio of Biotin-Ahx-Ub-VS probe labelling

CC1Cc2ccccc2N1C(=O)CCl (stereo not given)
inactive: USP34 -0.159 | USP36 0.0162 | USP38 -0.00784 | USP39 -0.0124 | USP4 -0.603
